Measurements reported in PubChem BioAssay AID2289 (National Center for Advancing Translational Sciences (NCATS), 2010).
Among all 340,000 compounds or so, about 3,300 (0.97%) were called active. Not shown: some 9% with an inconclusive outcome. Calls come from the whole dose curve; as a rule, active = well fitted inhibition curve with a large enough effect; inconclusive = small, poorly fitted or top-dose-only effect, or effect the other way; inactive = flat fitted curve, though single readings scatter. Some of the results follow.

Assay: qHTS Assay for Modulators of miRNAs and/or Inhibitors of miR-21; note: nearly all actives have a fitted effect of over 55% in size
Conditions: HeLa miR-21-FLuc reporter, luciferase luminescence, 48 h; actives lower the signal
In short: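 HeLa cells endogenously expressing miR-21, stably carrying CMV-driven firefly luciferase with a downstream miR-21 binding site, 2000 cells/well. Titrations up to approximately 40 uM, 48 hours; luciferase luminescence read.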
Potency is the fitted concentration of half-maximal effect.

Potency, active:
C/C(=N\NC(=O)c1nn(C)cc1Br)c1ccc(NC(=O)c2ccncc2)cc1 18.5 µM, C/C(CCc1ccc2c(c1)OCO2)=N\NC(=O)c1ccccc1 13.1 µM, COCCCNC(=S)N/N=C/c1ccc(N(C)C)cc1Cl 5.85 µM, COc1ccccc1OCC(=O)Nc1ccc2c(c1)OCO2 18.5 µM, COCCNc1oc(-c2ccc(Cl)cc2)nc1C#N 9.27 µM, N=c1cc(C2(O)CCCCC2)n2c(nc3ccccc32)s1 0.185 µM, Cc1ccc2cc(CCNC(=O)c3cccs3)c(=O)[nH]c2c1C 2.93 µM, O=C(N/N=C/C=C/c1ccccc1)c1cccs1 7.36 µM, Cn1c(NC(=O)CCc2ccccc2)cc(=O)n(C)c1=O 3.69 µM, CC(C)(CO)NC(=O)c1ccc2c(c1)C(=O)c1ccccc1-2 5.21 µM, CCN1CCN(Cc2ccc(NC(=O)Nc3ccccc3Cl)cc2)CC1 1.31 µM, O=c1cccccc1NN=C1CCCCCC1 3.29 µM, Nc1ccc(Oc2cc(N)cc(Oc3ccccc3)c2)cc1 8.26 µM, Clc1ccc(OCc2cn3cccnc3n2)c2ncccc12 14.7 µM, COc1ccc(-c2nnc(-c3ccc(C)cc3)o2)cc1 2.07 µM, Oc1cccc(-c2nc3ccc4ccccc4c3c3c2CCC3)c1 5.21 µM, Cn1c(C(=O)NC2CCCCC2)cc2sccc21 6.56 µM, Fc1cc(Br)ccc1COc1ccc(-c2nnco2)cc1 7.36 µM, Cc1cc(C(=O)Nc2cnc3ccccc3c2)ccc1[N+](=O)[O-] 0.736 µM, C/C(N)=C(/C#N)C(=O)CSc1ccccc1F 8.26 µM, Cc1ccoc1C(=O)Nc1cccc(Oc2ccccc2)c1 3.29 µM, CCOc1ccc(-c2cn(-c3ccc(OC)cc3)c(SC)n2)cc1 2.93 µM, CSc1ncc(-c2ccc(Cl)cc2)[nH]1 1.65 µM, O=C(Cc1ccccc1[N+](=O)[O-])NCc1ccc(Cl)cc1 14.7 µM, CCCOc1cccc(C(=O)Nc2ccc(Br)cc2F)c1 1.85 µM, Cc1ccc(NC(=O)/C(C#N)=C/c2ccc(C)o2)cc1 0.329 µM, Cc1nc2ccccc2c(=O)n1/N=C/c1ccccc1Cl 6.56 µM, COc1ncnc2c1oc1ccccc12 8.26 µM, CCN(Cc1ccccc1)c1ccc(N=Nc2nn(C)c(C)c2[N+](=O)[O-])cc1 18.5 µM, CCn1c(C)nc2cc(C(=O)NNC(=S)Nc3ccccc3)ccc21 0.927 µM, CN(C)CCCNc1cc(C(C)(C)C)nc2c(-c3ccccc3)cnn12 2.93 µM, Cc1ccc(N/C=C/C(=O)c2ccccc2)cc1Br 0.369 µM, N#Cc1nc(/C=C/c2ccccc2)oc1NCCCN1CCOCC1 10.4 µM, Cc1ccc(NC(=O)c2ccc(=O)[nH]n2)cc1C 6.56 µM, O=C(Nc1ccsc1C(=O)O)c1cccc(C(F)(F)F)c1 7.36 µM, CCCCOc1ccc(CSc2nncn2N)cc1 14.7 µM, CN1CCN(/N=C/c2ccc(Br)cc2)CC1 14.7 µM, CCCC(=O)N1c2ccc(-c3csc(N)n3)cc2CC1C (stereo unspecified) 1.85 µM, Cn1cc(C(=O)Nc2ccc3c(c2)CCC3)cn1 7.36 µM, O=C(Nc1cc2c(cc1Br)OCCO2)c1ccco1 6.56 µM, O=C(Nc1cc2c(cc1Cl)OCCCO2)c1ccco1 3.69 µM, Cc1ccccc1OCC(=O)N1CCCc2ccccc21 14.7 µM, COC(=O)c1ccc(-c2ccc(Cl)cc2)nc1C 1.47 µM, COc1cc(OC)cc(C(=O)O/N=C(\N)c2ccccn2)c1 1.65 µM, CC1(C)CC(=O)c2c(O)cc(OCc3ccc(Br)cc3)cc2O1 3.29 µM, CCN(CC)S(=O)(=O)c1ccc2oc(Nc3ccccc3)nc2c1 9.27 µM, Cn1/c(=N/N=C/c2ccccn2)sc2ccccc21 2.07 µM, O=C1/C(=C/c2ccc(O)c(O)c2)Oc2cc(O)ccc21 8.26 µM, CN(C)/C=C/C(=O)c1cnc(-c2ccccc2Cl)s1 18.5 µM, O=C(O)c1ccc(-c2nc(-c3ccccc3)cs2)cc1 2.61 µM, C#CC(C)(C)NC(=O)c1ccc(-c2ccccc2F)cc1 5.85 µM, COc1ccc2oc(=N)c(C(=O)Nc3ccccc3Cl)cc2c1 0.414 µM, COc1ccc(C2=NN(c3ccc(C(=O)O)cc3)C(c3ccc(OC)c(OC)c3)C2)cc1 (stereo unspecified) 18.5 µM, Cc1csc(NC(=S)NC(=O)c2ccccc2)n1 1.31 µM, CCOc1ccc(-c2cn3ccccc3n2)cc1[N+](=O)[O-] 2.93 µM, CCN1CCC2(CC1)Oc1c(OC)cccc1C1CC(c3cccnc3)=NN12 (stereo unspecified) 11.7 µM, N/C(Cc1cccs1)=N\OC(=O)COc1ccccc1Cl 14.7 µM, COc1ccc(Cn2c(C3CC3)nc3ccc(NC(=O)C4CC4)cc3c2=O)cc1 1.47 µM, Oc1ccc(/C=N/Nc2ccc(Cl)nn2)cc1O 13.1 µM, S=c1[nH]nc(-c2ccc(Cl)cc2Cl)n1-c1ccccc1 5.21 µM, Clc1c(CSc2nc3ccccc3o2)nc2sccn12 1.12 µM, O=C(NC1CCCC1)c1cc(-c2ccc(Cl)cc2)on1 1.65 µM, Cc1c(C(=O)N2CCc3ccccc32)oc2ccccc12 0.736 µM, COc1ccc(-c2csc(N3CCSCC3)n2)cc1 10.4 µM, CCSc1nnc2ccc(-c3ccc(OC)c(OC)c3)nn12 14.7 µM, O=C(Nc1ccccc1O)c1ccc(NC(=O)C2CC2)cc1 6.56 µM, Cc1ccc(-c2nc3ccccc3nc2NN)cc1 1.17 µM, COc1ccc(NC(=O)c2cc(C(C)C)on2)c(OC)c1 3.69 µM, N/C(=N\OC(=O)COc1ccc(Br)cc1Cl)c1ccncc1 0.927 µM, COc1ccc(Nc2nc(N)nc(SCc3nnc(C)s3)n2)cc1 14.7 µM, CCn1c(NCc2ccc3c(c2)OCO3)nc2ccccc21 16.5 µM, COc1ccc(-c2coc3cc(O)cc(O)c3c2=O)cc1OC 13.1 µM, Cc1nc2ccc(NC(=O)COc3ccccc3F)cc2s1 7.36 µM, CSc1ccc(NC(=O)NCc2ccccc2)cc1 9.27 µM, Cc1cccc(C(=O)OCC(=O)c2ccc3c(c2)OCO3)c1O 1.85 µM, CC(=O)OCC(=O)Nc1ccc(N=Nc2ccccc2)cc1 1.31 µM, CC(CC(=O)c1cccs1)CC(=O)c1cccs1 11.7 µM, Fc1cccc(Cl)c1CNc1n[nH]c(-c2ccco2)n1 7.36 µM, CN(C)/N=C/c1ccc(OS(=O)(=O)c2ccccc2)cc1 3.29 µM, N#Cc1c(N)nc2c(c1N)CC(COc1ccccc1)O2 (stereo unspecified) 7.36 µM, CNc1oc(-c2ccc(Cl)cc2)nc1C#N 3.29 µM, CC(=O)C(/C=N/c1cc(-c2ccc(C)cc2)nn1-c1ccccc1)=C(\C)O 1.47 µM, C/C(=N\NC(=O)c1cccc(N/N=C(\C)c2ccccc2)c1)c1ccccc1 14.7 µM, Nc1c(C(=O)C2CC2)sc2nc3c(cc12)CCC3 1.85 µM, Cc1ccc(-c2nc(-c3ccncc3)no2)cc1 1.47 µM, CCN(CC)c1ccc(N=Nc2nn(C)c(C)c2[N+](=O)[O-])cc1 0.736 µM, Cc1cnc(C(=O)Nc2ccc(C(C)C)cc2)cn1 1.65 µM, O=C(NCC1CCCO1)c1sc2ccccc2c1Cl (stereo unspecified) 3.29 µM, COc1ccc(OCc2cc(C(=O)N3CCCC(OC)C3)no2)c2ccccc12 (stereo unspecified) 16.5 µM, O=C(N/N=C1/CC2C=CCC12)c1cccs1 (stereo unspecified) 11.7 µM, Cc1cc(C)n2c(Br)c(CSc3nc4ccccc4s3)nc2n1 4.14 µM, COc1ccccc1/C=C/C(=O)N1CCC(c2ccccc2)C1 (stereo unspecified) 2.93 µM, Cc1ccc(/C(N)=N/OC(=O)COc2ccccc2Cl)cc1 10.4 µM, Nc1nc(CSC(=S)N2CCCCC2)nc(Nc2ccccc2)n1 11.7 µM, CN(/N=C/c1ccc2c(c1)OCO2)c1ccccc1 6.56 µM, C=CCn1c(C)nc2c(sc3nc4c(cc32)COC(C)(C)C4)c1=O 0.656 µM, Brc1c(CSc2nnc(-c3ccco3)o2)nc2ccccn12 11.7 µM, Oc1cccc(Nc2nc(O)c(/C=C3\C=Nc4ccccc43)s2)c1 8.26 µM, CC(C)Oc1ccc2c(=O)c(-c3ccccc3)coc2c1 0.464 µM, c1ccc2c(COn3nnc4ccccc43)cccc2c1 2.61 µM, Clc1ccc(COn2nnc3ccccc32)c(Cl)c1 2.61 µM, CCn1c(COc2ccccc2C)nc2ccccc21 9.27 µM, c1ccc2nc(-c3ccc(-n4ccnc4)cc3)ccc2c1 0.826 µM, COc1cc(/C=N/OCC(=O)NC2CCCCC2C)ccc1OCc1ccc(Cl)cc1 (stereo unspecified) 4.65 µM, Clc1ccccc1-c1nnc(-c2ccccc2Cl)o1 3.69 µM, CC1CC1C(=O)OCC(=O)Nc1ccc(N=Nc2ccccc2)cc1 (stereo unspecified) 1.47 µM
